From PubChem BioAssay AID798 (PCMD, 2007)
Among all 220,000 compounds or so, about 300 (0.14%) were called active.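 How the source made its calls: active means inhibition of at least 40%; inactive means inhibition below 40%.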 The list comes from a sample in which actives are over-represented; it also holds similar structures and randomly drawn compounds.

target: Coagulation factor XI (Homo sapiens) (UniProt P03951); test: human FXIa protease inhibitors, primary screen, biochemical, 1536-well (AID 798); details: purified FXIa, Boc-Glu-Ala-Arg-AMC fluorogenic substrate; at 5 µM; active compounds read high;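 further: fluorescence of freed AMC excited at 355 nm; 0% = enzyme without compound and 100% = no enzyme blank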
Sequence (P03951 19-387 limits assumed): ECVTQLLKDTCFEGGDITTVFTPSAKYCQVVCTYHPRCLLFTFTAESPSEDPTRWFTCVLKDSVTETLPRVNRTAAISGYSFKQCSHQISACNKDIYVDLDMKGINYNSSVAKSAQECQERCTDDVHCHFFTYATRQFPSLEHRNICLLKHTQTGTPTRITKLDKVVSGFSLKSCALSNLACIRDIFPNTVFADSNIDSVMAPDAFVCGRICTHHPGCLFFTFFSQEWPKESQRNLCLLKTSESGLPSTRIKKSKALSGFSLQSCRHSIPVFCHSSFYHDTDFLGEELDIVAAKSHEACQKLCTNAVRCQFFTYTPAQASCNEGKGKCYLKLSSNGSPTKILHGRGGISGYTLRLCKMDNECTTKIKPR
Sequence (P03951 388-625 limits assumed): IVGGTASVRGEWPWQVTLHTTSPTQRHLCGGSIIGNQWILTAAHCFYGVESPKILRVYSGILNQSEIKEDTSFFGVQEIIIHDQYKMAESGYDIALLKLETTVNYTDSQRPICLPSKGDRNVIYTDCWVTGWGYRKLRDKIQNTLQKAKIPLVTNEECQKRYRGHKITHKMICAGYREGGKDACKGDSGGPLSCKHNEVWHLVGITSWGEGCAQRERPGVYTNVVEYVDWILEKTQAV

inhibition, active:
COc1c(C)cc(C(=O)C2CCCN(S(=O)(=O)c3c(C)noc3C)C2)cc1C (stereo unspecified) 102%, Cc1nc2cc(NC(=O)Nc3cccc(F)c3)ccc2n1C 43.8%, CCOc1cc(CO)ccc1OCC(=O)N1CCCCC1 40.9%

inhibition, inactive:
Cc1ccc(OC(=O)CCC(=O)Nc2ccc(Br)cc2)cc1 -1.21%, COC(=O)Cc1[nH]n(-c2nc3ccccc3s2)c(=O)c1C(C)=Nc1ccc(OC)cc1 2.75%, CCOc1ccc(Oc2nc(C)cc(OC)n2)nn1 4.79%, C[N+]1(CC(O)COc2ccccc2)CCN(C(=O)c2ccc([N+](=O)[O-])cc2)CC1 (stereo unspecified) 0.51%, CCOC(=O)N1CCN(Cc2nc3ccc([N+](=O)[O-])cc3c(=O)n2-c2cccc(OC)c2)CC1 -1.56%, COc1ccc(OC)c(C(=O)c2ccc(C(=O)N3CCN(Cc4csc(C)n4)CC3)cc2)c1 1.41%, O=c1[nH]c(CN2CCOCC2)nc2scc(-c3ccccc3)c12 -11.5%, S=c1nc2ccccc2c2nc(-c3cccnc3)[nH]n12 -1.46%, CN(C)C(=S)Nc1ccc(Br)cc1Cl 1.74%, Oc1ccc2ccccc2c1N=Nc1nccs1 1.08%, Cc1c(Br)ccc(NC(=O)COc2ccccc2C(N)=O)c1C 3.29%, Cc1ccc(NCc2n[nH]c(=S)n2-c2ccccc2)cc1Cl 0.9%, O=C(N/N=C/c1cc2c(cc1Br)OCO2)C1COc2ccccc2O1 (stereo unspecified) -10.7%, O=C(C1CCN(C2CCN(Cc3cccc4c3OCO4)CC2)CC1)N1CCOCC1 -4.01%, C=CCN(C(=O)Nc1ccc2c(c1)nc(C)n2C)c1ccccc1 26.2%, COc1cccc(/C=C/C(=O)Nc2ccc3c(c2)OCCO3)c1 -8.27%, CCOC(=O)CSC1=N/C(=C/c2ccc(-n3cncn3)cc2)C(=O)N1C(C)=O 3.79%, CC(NC(=S)Nc1ccccc1)C1COc2ccccc2O1 (stereo unspecified) 3.5%, COC(=O)c1sccc1NN1C(=O)c2ccccc2C1=O 0.85%, C/C(=N/O)c1ccc(N2C(=O)C3C4C=CC(C3C2=O)C2C3C(=O)N(c5ccc(/C(C)=N/O)cc5)C(=O)C3C42)cc1 (stereo unspecified) -1.59%, NC(=O)Cn1nc([N+](=O)[O-])nc1Oc1ccc(Br)cc1 0.41%, CC(C)Cc1nnc(NC(=O)CCC(=O)Nc2ccc3cn[nH]c3c2)s1 5.73%, CCN=c1sc(C(=O)Nc2ccccc2)c(C)n1CC -2.02%, C#CCOCCOCCOCCNc1nc(N2CCN(C(=O)[C@H](CCC(=O)O)n3cc(C(N)CO)nn3)CC2)nc(N2CCN(C(=O)[C@H](CCCCN)n3cc(C(N)CC(C)C)nn3)CC2)n1 (stereo partly specified) 0.58%, CN1CCc2ccccc2C1Cc1ccccc1NC(=O)c1sc2ccccc2c1Cl (stereo unspecified) 2.33%, Cc1cnc(NC(=O)c2ccccn2)s1 -1.62%, COc1ccc(SC[C@H](Cc2ccccc2)N2CCN(CCc3ccccc3)CCC2=O)cc1 0.67%, Cc1cccc2c1-c1sc(C(=O)NCCCN3CCc4ccccc4C3)cc1CO2 -4.99%, C/C=C(/C)C(=O)O[C@@H]1c2cc3c(c4c2[C@@]2(CO4)C(=O)C(OC)=C(OC)C=C2C[C@@H](C)[C@H]1C)OCO3 0.96%, Cc1ccc(Sc2ccncc2S(N)(=O)=O)cc1 5.95%, O=C(Nc1ccc(Cl)cc1)Nc1ccc(C(=O)N2CCOCC2)cc1 4.9%, CCOc1cc2c(Cl)ncnc2c(OCC)c1OCC -5.65%, Cc1ccccc1CN1C[C@@H]2C[C@@H](c3ccc4nsnc4c3)N3CCC[C@@]23C1=O 2.82%, O=C(CCN1CCN(C/C=C/c2ccccc2)CC1)Nc1cccc(F)c1 -3.15%, CCOC(=O)CNc1nc(Cl)nc(Nc2ccccc2)n1 -1.06%, CCOc1ccc(S(=O)(=O)Nc2nccs2)cc1 0.82%, Cn1cnc(S(=O)(=O)Nc2ccc3c(c2)OCCO3)c1 3.26%, CC(C)C(NC(=O)C1CCC(C(C)(C)C)CC1)C(=O)NCCCN1CCCCC1 (stereo unspecified) -3.84%, COc1ccc(OCc2n[nH]c(=S)n2N)cc1 -0.79%, O=C1c2ccccc2C(=O)N1CCC(O)C[N+](=O)[O-] (stereo unspecified) 1.96%, O=C(NCc1ccccc1Cl)NC(=O)c1csc([N+](=O)[O-])c1 -0.45%, CC(NC(=S)NNS(=O)(=O)c1ccc(C(C)(C)C)cc1)c1ccccc1 (stereo unspecified) -2.57%, COc1ccccc1NC(=O)c1cc(Cl)nc2ccccc12 -7.34%, N#C/C(=C/c1cccc([N+](=O)[O-])c1)c1nnc2n1CCCCC2 0.95%, COCCNC(=S)N1CCC(NC(=O)C23CC4CC(CC(C4)C2)C3)CC1 -6.69%, O=C(Cc1ccc(F)cc1)N1CCN=C1SCc1cccc([N+](=O)[O-])c1 -3.4%, Cc1ccc(C(=O)Cn2cc([N+](=O)[O-])nc2C)cc1 2.54%, O=C(Cc1ccccc1)Nc1c(C(=O)N2CCCCCC2)cnn1-c1ccccc1 -2.02%, CN1CCCN(C(=O)C2CCCCC2)CC1 -3.43%, Cc1c(NC(=O)C(=O)N/N=C/c2cccs2)c(=O)n(-c2ccccc2)n1C -2.28%, O=C(Cn1cc(C(F)(F)F)ccc1=O)N/N=C/c1ccc(Cl)cc1Cl 6.17%, Cc1ccc(NC(=O)NC(=O)CSc2nnc(-c3ccc(OC(F)F)cc3)n2N)c(C)c1 3.67%, COc1ccc(CN(C(=O)c2cccs2)c2nccs2)cc1OC 0.51%, CN1CCN(C(=O)CCc2ncc(C(F)(F)F)cc2Cl)CC1 7.14%, O=C(O)c1ccccc1OCc1ccccc1Cl 1.64%, O=C(CSc1nnnn1-c1ccc(O)cc1)N1N=C(c2ccc3ccccc3c2)CC1c1ccccc1 (stereo unspecified) 8.65%, O=C(CCl)Nc1ccc(Sc2ccc(NC(=O)CCl)cc2)cc1 -1.76%, NC(=O)C1=C[C@@H](c2csc3ccccc23)C[C@@H](OCc2ccc(CO)cc2)O1 -0.4%, C/C(=N/NC(=O)CC(=O)N/N=C(\C)c1ccc([N+](=O)[O-])cc1)c1ccc([N+](=O)[O-])cc1 0.21%, C=CC(COCc1ccccc1)N(Cc1ccccc1)S(=O)(=O)c1ccccc1Br (stereo unspecified) -5.35%, O=C(NCC(=O)N(CC1CCCO1)C(C(=O)NC1CCCCC1)c1ccccc1)c1ccco1 (stereo unspecified) -1.28%, Cc1noc(C)c1COC(=O)COc1ccc(-c2ccccc2)cc1 9.94%, Cc1c(Cl)cccc1NC(=O)Nc1ccc(C(=O)N2CCCC2)cc1 18.9%, NC(=O)C1CCN(C(=O)COc2cccc3cccnc23)CC1 0.03%, O=C(COC(=O)C12CC3CC(CC(O)(C3)C1)C2)NC12CC3CC(CC(C3)C1)C2 -0.93%, COc1ccccc1-c1nnc(NC(=O)c2ccc3ncsc3c2)o1 10.2%, OC(c1nc2ccccc2[nH]1)C(O)C(O)C(O)c1nc2ccccc2[nH]1 (stereo unspecified) 1.7%, Cc1nc2cc(NC(=O)NC3CC3)ccc2n1C -5.28%, O=C(CNCCC1=CCCCC1)Nc1ccccc1N1CCCCCC1 -2.46%, NC(=O)COC(=O)c1cc(S(=O)(=O)N2CCN(c3ccccc3)CC2)ccc1Cl -1.04%, Cc1cccc(N(C(=O)Cc2cccs2)C(C(=O)NCc2ccco2)c2ccncc2)c1 (stereo unspecified) -1.59%, O=S(=O)(Nc1ccc2cn[nH]c2c1)c1ccccc1 -7.54%, CC(=O)NCC(=O)N1CCCC(C(=O)c2ccc3c4c(cccc24)CC3)C1 (stereo unspecified) -4.06%, Cc1ccccc1C(=O)Nc1ccc(N2CCCCCC2)cc1 -3.76%, O=c1nc(N/N=C/c2ccco2)cn[nH]1 -0.64%, O=C(NC(=O)c1cc(OCC(F)(F)F)ccc1OCC(F)(F)F)Nc1ccccc1 10.4%, CC(C)(C)CC(C)(C)NCC(O)COCCOc1ccc(Br)cc1 (stereo unspecified) 1.54%, Cc1nc(N2CCOCC2)sc1C(=O)NN -11.6%, COCCNC(=O)C(c1ccc(O)cc1)N(C(=O)CCC(=O)Nc1nccs1)c1ccc(C)cc1 (stereo unspecified) 1.25%, O=C(COc1ccccc1[N+](=O)[O-])N/N=C/c1ccc[nH]1 2.13%, Nc1c(C(=O)O)cnn1-c1ccccc1 15.5%, COC(=O)c1ccc(S(=O)(=O)NCc2ccccc2)n1C 13.2%, COC(=O)c1sccc1-n1cccc1C(=O)C(=O)N1CCCCC1 0.21%, CC(C)C(O)C1CCN(Cc2nc(Cc3ccccc3Cl)no2)CC1 (stereo unspecified) -1.58%, CN(CC(=O)Nc1ccc(F)cc1)CC(=O)Nc1ccc(Cl)c(S(=O)(=O)N2CCOCC2)c1 0.07%, COCCN(CCOC)c1nc(N)c2c(N)nc3c(c2c1C#N)CC(=O)N3Cc1ccc(Cl)cc1 -10.3%, O=C(Nc1cccc(O)c1)c1ccc(C(=O)c2ccccc2)o1 4.5%, COc1ccccc1-n1c(C)nc2cc(C(=O)NCc3ccc4c(c3)OCO4)ccc21 1.71%
